Experimental data reported in PubChem BioAssay AID540276 (National Center for Advancing Translational Sciences (NCATS), 2011).
Out of some 300,000 compounds screened, about 5,400 (1.8%) were called active. Inconclusive results (about 28%) are left out. Calls follow the shape of the full dose curve; tested in HEK293 cells. The entries come from a sample that favours actives as a whole. A call without a number means that no potency is given here.

experiment: qHTS for inhibitors of binding or entry into cells for Marburg Virus; conditions: Marburg virus pseudotyped entry inhibition, cell reporter; series mostly up to 37.8 µM
Potency is read from the fitted curve at half-maximal effect.

Structure (SMILES) | Potency
Cc1ccc(NS(=O)(=O)c2ccc(C)c(NC(=O)COc3ccc4ccccc4c3)c2)c(C)c1 | 11.2 µM (active)
CCN(C(=O)COC(=O)c1c(C)nn(-c2ccccc2)c1Cl)c1c(N)n(Cc2ccccc2)c(=O)[nH]c1=O | inactive
Cc1nc(CN(C)C(=O)CC2C(=O)NCCN2Cc2ccc(F)cc2)cs1 (stereo not drawn) | inactive
COc1ccc(C(=O)OCC(=O)N2CC(=O)Nc3ccccc32)cc1Br | inactive
COc1ccc(C(=O)NC2CCCc3c2cnn3-c2cccc(C)c2C)c(OC)n1 (stereo not drawn) | 0.708 µM (active)
CC(C)C(=O)OCC(=O)Nc1ccc2c(c1)CCC2 | inactive
Cc1ccc(-c2noc(CCC(N)=O)n2)cc1 | inactive
CCOc1cc(CNn2c(C)nnc2SCC(=O)NC(C)(C)C)ccc1OCC(=O)NC(C)(C)C | inactive
CN1CCC[C@@H]1CCO[C@](C)(c1ccccc1)c1ccc(Cl)cc1 | 9.2 µM (active)
COC(=O)Cc1ccc(NC(=S)NCc2ccccc2)cc1 | inactive
COCCOC(=O)C1=C(C)OC(N)=C(C#N)[C@H]1c1ccco1 | inactive
O=C(CN1CCN(c2ccccn2)CC1)Nc1ccc(Br)cc1 | inactive
CCOc1ccc(C(=O)NCC(=O)N2CCCCCCC2)cc1OCC | inactive
CC(C)c1nc(NC[C@H]2CCCO2)c(C#N)c2c1COC(C)(C)C2 | inactive
O=C(CCl)NNc1nc(-c2ccccc2)c2cc(Cl)ccc2n1 | 6.31 µM (active)
Cc1ccc(N2CC(C(=O)N3CCC4(CC3)CC(=O)c3ccccc3O4)CC2=O)cc1C (stereo not drawn) | inactive
Cc1ccc(Nc2ccc(C(N)=O)cc2[N+](=O)[O-])cc1 | inactive
COC(=O)c1ccc(CNC(=O)c2ccc3oc(C(C)C)nc3c2)cc1 | inactive
CC(=O)Oc1cccc(C(=O)Nc2ccccc2NC(=O)c2cccc(OC(C)=O)c2)c1 | inactive
COc1cccc(NC(=O)CN(C)C(=O)Cc2ccc(Cl)cc2Cl)c1 | inactive
COc1cc(CC(=O)Nc2nc(-c3ccc(F)c(F)c3)cs2)cc(OC)c1OC | 7.94 µM (active)
CCCCOc1ccc(CSC(=N)N)cc1[N+](=O)[O-] | 14.1 µM (active)
Cc1ccc2c(c1)N(CC(=O)NCC1CCCO1)C(=O)CO2 (stereo not drawn) | inactive
O=C(c1cccnc1)N(Cc1ccccc1)C(=O)c1cccnc1 | inactive
CC(C)CO/N=C1\C[C@@H](O)[C@@H](O)[C@@H]2[C@@H]3C(=O)N(C[C@@H]4CCCO4)C(=O)[C@@H]3CC[C@@H]12 | inactive
CN(CC(=O)Nc1ccc(C(N)=O)cc1)S(=O)(=O)c1ccc2c(c1)OCCO2 | inactive

Structure (SMILES) | Potency
CC(=O)Nc1cccc(NC(=O)c2c(-c3ccccc3)noc2C)c1 | inactive
COc1ccc(Cn2nnc3c(=O)[nH]c(C4CCN(C(=O)c5ccccc5Cl)CC4)nc32)cc1 | inactive
O=C(Nc1ccc(-n2cccn2)cc1)C1CCN(Cc2ccsc2)CC1 | inactive
C=CC1=C(C)C2=NC1=CC1=NC(=CC3=NC(=CC4=NC(=C2)C(C)=C4CCC(=O)O)C(CCC(=O)O)=C3C)C(C=C)=C1C | inactive
COc1ccc(CCNC(=O)C(Sc2ccccn2)c2ccccc2)cc1OC (stereo not drawn) | inactive
CCOc1cc(NC(=O)c2ccccn2)c(OCC)cc1NC(=O)c1ccc(OC)cc1 | inactive
O=C1N=CC(F)C(=O)N1 (stereo not drawn) | inactive
CC(=O)c1ccc(NC(=O)c2ccc3c(Cl)c4c(nc3c2)CCCC4)cc1 | inactive
CCCc1nnc(NC(=O)CCC(=O)N2CCN(S(=O)(=O)c3ccc(OC)cc3)CC2)s1 | inactive
COc1ccc2c(c1O)-c1cccc3c1[C@@H](C2)N(C)CC3 | 1 µM (active)
O=C1CC(c2ccccc2)C(c2ccccc2)=NN1 (stereo not drawn) | inactive
O=C(Nc1cccc2c1CCCC2)c1ccc(F)cc1 | inactive
O=C(OCC(=O)N1CCN(C(=O)c2ccco2)CC1)c1c(Cl)cccc1Cl | inactive
Cc1cc(C)cc(OCC(=O)Nc2nc3ccc([N+](=O)[O-])cc3s2)c1 | inactive
O=C(C/C(=N\O)c1ccccc1O)C(F)F | inactive
O=C(Nc1cccc(NC(=O)c2ccc(Br)cc2)c1)c1ccccc1 | inactive
CN(C)CCn1c2c(c(SCC(=O)Nc3ccccc3C(F)(F)F)nc1=O)CCCC2 | inactive
CCOc1ccc(-n2c(SCC(=O)Nc3cc(C(=O)O)ccc3Cl)nc3ccccc3c2=O)cc1 | inactive
COc1cccc(-n2c(N)cc(=O)nc2SCC(=O)Nc2cc(C)on2)c1 | inactive
Cc1ccc(NC(=O)CSCC(=O)Nc2sccc2C#N)cc1 | inactive
COc1ccc(OC)c(Cc2cnc3nc(N)nc(N)c3c2C)c1 | 0.112 µM (active)
Cc1ccc2nc(Nc3ccccc3O)nc(-c3ccccc3)c2c1 | inactive
COc1ccc(Cc2nnc(SCC(=O)Nc3ccc(C)c(C)c3)o2)cc1OC | inactive
Cc1ccc2nc(C)cc(N/N=C/c3ccc(F)cc3)c2c1 | inactive
O=c1oc2ccccc2c(=O)c2ccccc12 | inactive
COc1ccc(-n2ncc3c2CC(C)(C)CC3NC(=O)CCc2c(C)nn(C)c2C)cc1 (stereo not drawn) | inactive

Structure (SMILES) | Potency
Cc1cc(=O)oc2c(C)c(OC(C)C(=O)NC3CCN(Cc4ccccc4)CC3)ccc12 (stereo not drawn) | inactive
Cc1ccc(S(=O)(=O)Nc2ccc(F)c(S(=O)(=O)N3CCOCC3)c2)cc1 | inactive
C=CCOc1ccc(C(=O)Nc2ccccc2C(=O)N2CCCC2)cc1 | inactive
COc1ccc(CC(=O)Nc2ccc3c(c2)CCC3)cc1S(=O)(=O)N1CCOCC1 | inactive
Cc1ccc(-c2cc(N)on2)cc1 | inactive
CCOc1ccc(CCNC(=O)COC(=O)c2ccc(F)c(S(=O)(=O)N3CCOCC3)c2)cc1OCC | inactive
COc1ccc(CNC(=O)c2cc3c(=O)[nH]c4ccccc4c3s2)cc1 | inactive
CCCC(=O)Nc1ccccc1N1CCN(C(=O)c2ccccc2)CC1 | inactive
Cc1ccc(Br)c(NS(=O)(=O)c2cccc(C(=O)N3CCNC(=O)C3)c2)c1 | inactive
CCC(=O)N1CCc2cc(Br)c(S(=O)(=O)NCCN3CCCCC3CC)cc21 (stereo not drawn) | inactive
CCNC(=O)N1c2ccccc2Sc2ccccc21 | inactive
N#CCCN(C(=O)COC(=O)c1ccc2c(c1)OCCO2)c1ccccc1 | inactive
CN(Cc1ccccc1)C(=O)C(=O)c1cn(CC(=O)N2CCCC2)c2ccccc12 | inactive
CC(C)(C)CC(C)(C)NCC(O)COCCOc1ccc(Br)cc1 (stereo not drawn) | 4.61 µM (active)
CC(=O)NC1(c2ccc(F)cc2)CCN(C(=O)c2c(F)cccc2F)CC1 | inactive
O=C(O)c1ccc2c(=O)n3c(nc2c1)/C(=C/c1ccc(OC(F)F)cc1OC(F)F)CC3 | inactive
CS(=O)(=O)c1ccc(Cl)c(NC(=O)COC(=O)c2cccc(S(=O)(=O)N3CCCC3)c2)c1 | inactive
CC1CN(C(=O)CCC(=O)NCCCN2CCC(Cc3ccccc3)CC2)c2cc(Cl)ccc2O1 (stereo not drawn) | 11.2 µM (active)
CSCCC(NS(=O)(=O)/C=C/c1ccccc1)C(=O)N1CCC(C)CC1 (stereo not drawn) | inactive
CCN(CC)CCCC(C)n1c2nc(=O)[nH]c(=O)c-2nc2cc(Cl)ccc21 (stereo not drawn) | 5.62 µM (active)
O=C(COC(=O)c1ccc(O)cc1O)NC(=O)c1ccccc1 | inactive
CCC(C(=O)OCCN(CC)CC)c1ccccc1 (stereo not drawn) | inactive
Cc1cccc2nc(CSc3nc4[nH]ncc4c(=O)n3-c3cccc(Cl)c3)cc(=O)n12 | 7.31 µM (active)
CN(C)c1cc2c(Nc3ccc4c(cnn4Cc4ccccc4)c3)ncnc2cn1 | 8.91 µM (active)
CCCn1nc(NS(=O)(=O)c2ccc(F)cc2)c2cc3ccccc3nc21 | inactive
N#Cc1cc([N+](=O)[O-])ccc1NC(=O)COC(=O)c1cnccn1 | inactive

Structure (SMILES) | Potency
Cc1cc(-c2nnc(SCC(=O)Nc3ccc(F)cc3)n2N)n[nH]1 | inactive
O=C(Nc1ccc(Cl)cn1)[C@H]1CCCN1S(=O)(=O)c1ccccc1 | inactive
Cc1nc(N)nc(Cl)c1CCC1OCCO1 | inactive
CSc1nc2ccc(C)cc2c(=O)n1-c1cccnc1 | inactive
Cc1cc(C(=O)NNC(=O)c2cccc(S(=O)(=O)N3CCOCC3)c2)c2ccccc2n1 | inactive
CC(C)CCNc1nc(N2CCCC2)c2c(c1C#N)CCN(C)C2 | 7.3 µM (active)
Cc1ccc(CN2CCN(Cc3ccc4ncccc4c3)CC2CCO)cc1 (stereo not drawn) | inactive
c1ccc2cc3c(NCCN4CCOCC4)ccnc3cc2c1 | 3.66 µM (active)
O=C(c1cccc(S(=O)(=O)N2CCOCC2)c1)N1CCOCC1 | inactive
Cc1cc(NC(=O)C(C)SCC(=O)Nc2ccccc2N2CCCCC2)no1 (stereo not drawn) | inactive
CCn1c(SCC(=O)NC2CCCC2)nnc1-c1ccoc1C | inactive
Nc1nc(Nc2ccccc2)nc(NCCO)c1[N+](=O)[O-] | inactive
N=c1c2c(-c3ccccc3)c(-c3ccccc3)n(Cc3ccccc3)c2ncn1CCCO | 5.8 µM (active)
CSc1ccc(/C=N\NC(=O)COc2ccc(Cl)cc2Br)cc1 | inactive
COc1ccc(C(=O)Nc2ccccc2C(=O)N/N=C/c2ccc(O)c(OC)c2)cc1 | 0.398 µM (active)
c1ccc2c(c1)[I+]c1ccccc1-2 | 0.282 µM (active)
O=C(COC(=O)COc1ccccc1F)Nc1cccc(S(=O)(=O)N2CCCCC2)c1 | inactive
CNN/C(N=Cc1ccc([N+](=O)[O-])s1)=N\S(=O)(=O)c1cc(C)c(Cl)cc1SCc1ccccc1 | inactive
Cc1nc(-c2ccc(F)cc2)c(CC(=O)Nc2cc(S(=O)(=O)N3CCCCC3)ccc2C)s1 | inactive
Cn1c(Cl)cnc1[C@H]1CC(=O)c2cc(Cl)ccc2O1 | 10 µM (active)
CSCCC(NC(=O)COc1ccccc1)C(=O)N(C)CC(=O)Nc1ccc(C)cc1 (stereo not drawn) | inactive
Cc1cc(O)cc(O)c1C(=O)Cc1cnn(-c2ccccc2)c1 | inactive
Cc1noc(C)c1CSCC(=O)N(CCC(C)C)c1c(N)n(Cc2ccccc2)c(=O)[nH]c1=O | inactive
CC(C)(c1ccccc1)c1ccc(OCCN)cc1 | inactive
CC(Nc1ccc([N+](=O)[O-])cc1[N+](=O)[O-])c1ccccc1 (stereo not drawn) | inactive
